Screening results as filed in PubChem.
Vc quorum ag-1: induces V. cholerae light production without autoinducers; V. cholerae BH1578 lux reporter, luminescence, 6 h; activation, % at 18.7 µM; 0.16% of 350,000 active; AID 588436; in the data active = activation mostly above about 9.7%, no sharp cut-off
FadD28 FP inh: M. tuberculosis FadD28 bisubstrate binding inhibition. FadD28 bisubstrate probe binding, fluorescence polarization. inhibition, % at 12.5 µM. 0.22% of 360,000 active. AID 588549; in the data active = inhibition above about 8.5%, passing the limit was not always enough
PrPC surface inh: cell surface PrPC inhibition, primary TR-FRET screen; P04156; TR-FRET read-out; inhibition, % at 13.8 µM; 0.43% of 370,000 active; AID 720596; in the data active = inhibition above about 24%; also: 0% = median of the test wells and 100% = reference compound wells
PrP UTR inh: suppresses PrP 5' UTR mRNA reporter expression; cell-based PrP 5' UTR mRNA reporter, plate reader; inhibition, % (test concentration not listed); 0.35% of 340,000 active; AID 488862; in the data active = inhibition above about 52%; also: 0 = median of the neutral control wells
PriA SSB inh: K. pneumoniae PriA-SSBct interaction inhibition; inhibition, % at 33 µM; AlphaScreen SSBct-PriA binding, biotinylated peptide; 0.6% of 430,000 active; in the data active = inhibition mostly above about 37%, no sharp cut-off; inactive = mostly below about 20%;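 also: plate controls were negative control peptide for no effect and reference peptide for full effect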
Vc quorum ag-2: quorum light induction in BH1578 reporter strain; shares compounds with Vc quorum ag-1; V. cholerae BH1578 lux reporter, luminescence, 6 h; activation, % at 50 µM; 620 tested, under 10 active; AID 602243; call rule not given here
HeLa 24h tox: HeLa cell viability loss at 24 h; shares compounds with Vc quorum ag-1; CellTiter-Glo ATP luminescence; AID 624140; activity change, negative = cytotoxicity, % at 35 µM; 25 tested, under 10 active;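 active = signal drop with fitted half-maximal concentration at or below twice the highest valid dose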
An asterisk follows results filed as active; i = inactive; x = not tested or not shown. A selection: hits, their analogues and other compounds. The true share with any hit is near 1.4%.

SMILES	Vc quorum ag-1	FadD28 FP inh	PrPC surface inh	PrP UTR inh	PriA SSB inh	Vc quorum ag-2	others
O=C(Nc1cnn(C2CCOCC2)c1)c1ccoc1	x	x	x	x	-26.0	x
COC(=O)CSc1n[nH]c(=S)s1	i	-0.6	0.8	-30.7	-6.3	x
COC(=O)c1cc(Br)ccc1OC(=O)c1cccnc1	16.7*	-0.2	-4.6	-10.6	-9.3	0.1
COc1ccc(Cl)cc1NC(=O)N1CCC[C@H](c2nn(C)c(=O)n2-c2ccccc2)C1	x	x	x	x	-1.0	x
COc1cc2nc(NC(=O)c3ccc4ncsc4c3)sc2cc1OC	x	x	x	x	3.0	x
O=C(NCc1nc(-c2ccccc2)no1)c1cccs1	179.2*	-2.0	7.0	-5.3	-12.0	44.7
O=S(=O)(Nc1ccc(-c2csc(-c3ccccc3)n2)cc1)c1ccc(F)cc1	25.0*	-2.1	3.3	4.3	-4.7	0.1
COc1ccc(N2CC(C(=O)Nc3cc(C(F)(F)F)ccc3N3CCCC3)CC2=O)c(OC)c1 (stereo unspecified)	19.3	-3.8	3.8	-11.2	3.7	4.9
O=C(NCC1CCC(c2nc3ccccc3[nH]2)CC1)c1ccc(Cn2ccnc2)cc1 (stereo unspecified)	x	x	x	x	-17.0	x
O=C(COC(=O)C1CCN(c2ccc(C(F)(F)F)cn2)CC1)NC1CCCCC1	14.3	-4.2	2.6	-9.6	-28.5	-0.3
CCCCNC(=O)N1CCC(C(=O)OC)CC1	x	x	x	x	4.0	x
COc1ccc(CCNC(=O)C(=O)NCC2CCCN2S(=O)(=O)c2ccc(OC)cc2)cc1 (stereo unspecified)	28.6*	-5.5	4.5	-14.8	-8.6	0.1
Cc1ccc(S(=O)(=O)NCC(c2ccco2)S(=O)(=O)c2ccc(F)cc2)cc1 (stereo unspecified)	x	x	x	x	-8.0	x
Cc1cccc(OC(C)C(=O)NC2CCS(=O)(=O)C2)c1C (stereo unspecified)	23.2	0.2	x	-5.7	-9.5	0.7
CSC1CC2CCC(C1)N2C(=O)c1cc2cc(F)ccc2s1 (stereo unspecified)	x	x	x	x	-4.0	x
Cc1ccc(C(C#N)c2ccc3c(C(F)(F)F)cc(C(F)(F)F)nc3n2)cc1 (stereo unspecified)	0.6	-0.4	-5.5	-5.0	30.1	x
O=C(Nc1nnc(-c2cc3ccccc3o2)o1)c1ccc([N+](=O)[O-])s1	x	x	x	x	-2.0	x
COc1ccc(-c2ccc(-c3nnc(Cc4ccc(OC)c(OC)c4)o3)cc2)cc1	14.3	-4.0	-4.8	-19.8	-8.6	0.1
CCCCCc1c(C)nc(N2CCc3ccccc3C2)[nH]c1=O	25.0*	-3.5	7.6	x	-15.2	15.3
COc1ccc(C)c2sc(N3CCCC3)nc12	27.8*	-1.4	-0.4	-12.0	-22.0	1.1
CCc1ccc(C(=O)Nc2nnnn2CC)cc1	x	x	x	x	x	x	HeLa 24h tox=-5.1
Clc1ccc(-c2ccc(-c3nn4c(-c5ccco5)nnc4s3)o2)cc1	i	-5.0	-2.7	-23.5	5.3	x
COc1cccc(-c2nc(OC(C)C)c3ccccc3n2)c1	25.0*	-1.5	-5.4	-20.8	-11.1	0.5
CCc1ccc(NS(=O)(=O)c2cccs2)cc1	21.4*	0.6	-1.1	-11.7	-10.7	0.8
COc1ccccc1N1CCN(CCCOc2ccc(F)cc2)CC1	12.5	-3.1	-9.8	-14.3	-16.1	0.0
SMILES	Vc quorum ag-1	FadD28 FP inh	PrPC surface inh	PrP UTR inh	PriA SSB inh	Vc quorum ag-2	others
CN(c1ccccc1)S(=O)(=O)c1nnc(NC(=O)C2CCCCC2)s1	18.8*	-2.7	-3.9	2.2	-9.3	0.4
COc1ccc(S(=O)(=O)N2CCSC2c2ccc(N)cc2)cc1 (stereo unspecified)	12.5	-1.5	12.0	-15.6	10.7	0.2
CC1(C)Nc2ccc(O)cc2-c2c1ssc2=S	24.7	1.4	-11.8	-12.0	56.4	0.4
Cc1cc2oc(=O)cc(-c3ccccc3)c2c(C)c1-c1ccc(C#N)cc1	11.9	0.2	-2.0	-11.5	-3.5	0.2
CCOC(=O)c1cnc(-n2nc(C)cc2C)nc1N(C)C	12.5	-2.3	-1.4	-13.1	13.8	2.2
CCCS(=O)(=O)N1CCC(C(=O)N2CCN(C(=O)OCC)CC2)CC1	15.0*	0.6	-0.1	-5.8	-27.4	-0.1
Cc1cc(NC2CCCCC2)nc(-c2ccccc2O)n1	16.7*	-5.0	4.1	-25.4	-62.0	5.1
CC(=O)c1cc2c(cc1NS(=O)(=O)c1ccccc1)OCO2	14.3	-1.3	6.2	-18.9	3.0	0.0
Cc1cc(=O)[nH]c(CN2CCC(c3ccccc3)CC2)n1	x	-0.3	7.8	-21.0	-16.0	0.9
O=S(=O)(N=Cc1cc(Br)ccc1O)c1ccccc1	x	x	x	x	-17.0	x
COc1ccc(NC(=O)CSc2ccc3c(c2)OCCO3)cc1OC	25.0*	-0.8	6.6	-8.0	-5.9	0.0
CCOC(=O)c1c(NC(=O)CCS(=O)(=O)c2ccc(Cl)cc2)sc2c1CCCCC2	x	x	x	x	-12.0	x
Cc1c(Cl)cccc1-n1cnc(=O)c2ccccc21	2.6	0.3	4.9	2.1	-2.5	x	HeLa 24h tox=-5.6
Cc1onc(-c2ccccc2Cl)c1C(=O)Nc1nc2c(s1)C(=O)CC(C)(C)C2	x	x	x	x	-3.0	x
C[C@@](O)(CNC(=O)C(=O)Nc1ccc(OC(F)(F)F)cc1)Cc1ccco1	x	x	x	x	-17.0	x
COC(=O)[C@]12C[C@H](CC(=O)N3CCN(C(=O)c4ccco4)CC3)C(=O)N(CCC3=CCCCC3)C1=C[C@H](C(C)C)O[C@@H]2C1CC1	x	x	-0.1	x	x	x
CC12CCC(=O)N1C(C(=O)NNC(=O)COc1ccc(Br)cc1)CS2 (stereo unspecified)	12.5	-0.7	8.1	-20.6	3.8	0.0
CCOc1ccc(S(=O)(=O)Nc2ccc(C(=O)NCC(c3ccco3)N3CCCCC3)cc2)cc1 (stereo unspecified)	14.3	0.3	-12.2	-10.9	1.8	-0.1
COc1ccc(NC(=O)C(=O)NCC2CCCN2S(=O)(=O)c2ccc(C)cc2)cc1 (stereo unspecified)	14.3	-0.2	14.0	77.6*	7.1	-0.2
O=C(/C=C/c1ccccc1Cl)Nc1nnc(-c2ccc(F)cc2)o1	x	x	x	x	2.0	x
COc1ccc(OC)c(S(=O)(=O)N2CCC(C(=O)N3CCc4ccccc4C3)CC2)c1	12.5	-4.7	1.0	3.1	-0.1	2.1
COc1ccc(CCNC(=O)N2CCC(c3nnc(-c4ccc(F)cc4)o3)CC2)cc1	x	x	x	x	-7.0	x
O=C(CCCS(=O)(=O)c1ccc(Cl)cc1)N1CCN(c2nc3c(Cl)cccc3s2)CC1	x	x	x	x	-1.0	x
Oc1ccc(-c2cn3c(n2)SCC3)cc1	16.7*	-0.2	-0.2	-7.8	-29.6	0.5
CC(C)N1CCc2c(sc(NC(=O)c3ccc4ccccc4c3)c2C(N)=O)C1	137.9*	-4.4	-10.8	-4.6	-21.9	1.1
CC1(NC(=O)C23CC4CC(CC(C4)C2)C3)CCS(=O)(=O)C1 (stereo unspecified)	16.7*	-2.3	-4.1	-9.6	-4.1	0.0
Cc1cc(C)cc(NC(=O)Cn2ncn3c(cc4ccccc43)c2=O)c1	17.9*	-1.1	6.1	-31.7	-10.2	0.9
O=C(O)c1ccc[nH]c1=O	x	x	x	x	0.0	x
COc1cccc(N=C(N)N=C(N)N)c1	-0.6	-2.0	-3.8	-1.5	-2.0	x
